Tau FP inhib – qHTS for Inhibitors of Tau Fibril Formation, Fluorescence Polarization | Microtubule-associated protein tau (Homo sapiens), P10636 | AID 1468, 2008 | 280,000 compounds, 0.39% hits | Potency, µM (top dose mostly 57.7 µM), hits mostly inhibitors | K18 P301L tau heparin fibrillization, Alexa594 FP, 6 h; further: nearly all actives have a fitted effect of over 55% in size
Target sequence (P10636 561-689 P618L limits assumed): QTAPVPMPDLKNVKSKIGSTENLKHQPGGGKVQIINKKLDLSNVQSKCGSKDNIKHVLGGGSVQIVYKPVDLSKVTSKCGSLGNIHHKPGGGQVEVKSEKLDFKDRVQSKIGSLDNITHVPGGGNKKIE
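Heparin (20 uM) drove fibril formation of recombinant tau K18 P301L, 15 uM unlabeled with 0.24 uM Alexa 594 label, for 6 hr at 37 C in 100 mM sodium acetate pH 7. Fluorescence polarization (555/632 nm) read 1 hr after 30 uM ThT.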
KDM4E inh – qHTS Assay for Inhibitors of Human Jumonji Domain Containing 2E (JMJD2E); Lysine-specific demethylase 4E (Homo sapiens), B2RXH2; JMJD2E catalytic domain, FDH-coupled NADH fluorescence (FDH is formaldehyde dehydrogenase); Potency, µM (top dose mostly 57.1 µM), actives largely listed as inhibitors; 230,000 compounds, 1.6% hits; AID 2147, 2009; active means well fitted inhibition curve with a large enough effect, not every such curve was filed as active; inconclusive means small, poorly fitted or top-dose-only effect, or another doubt; inactive means no such curve, though single readings can be large or run the other way; further: nearly all actives have a fitted effect of over 50% in size
Target sequence (B2RXH2 1-337 limits assumed): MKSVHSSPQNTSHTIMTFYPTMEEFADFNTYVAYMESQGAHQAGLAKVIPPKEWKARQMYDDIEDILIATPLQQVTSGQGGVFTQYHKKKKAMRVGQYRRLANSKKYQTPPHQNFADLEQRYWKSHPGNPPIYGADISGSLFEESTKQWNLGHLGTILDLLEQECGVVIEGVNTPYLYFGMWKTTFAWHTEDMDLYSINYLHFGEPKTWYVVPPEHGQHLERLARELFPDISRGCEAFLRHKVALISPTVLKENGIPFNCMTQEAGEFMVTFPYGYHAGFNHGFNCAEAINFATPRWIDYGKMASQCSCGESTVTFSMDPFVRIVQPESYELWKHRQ
Tau fibril ThT – qHTS for Inhibitors of Tau Fibril Formation, Thioflavin T Binding. Microtubule-associated protein tau (Homo sapiens), P10636. recombinant tau K18 P301L, heparin-induced fibrillization, ThT fluorescence. Potency, µM (series often up to 57.4 µM), usual class: inhibitors. 270,000 compounds, 2.1% hits; further: nearly all actives have a fitted effect of over 55% in size
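In this qHTS, human K18 P301L tau is incubated with compound and heparin for 6 hr at 37 C, and Thioflavin T fluorescence then reports fibril load.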
Tau fluor cs – Counterscreen qHTS for Inhibitors of Tau Fibril Formation, Fluorescence Polarization; tau K18 P301L Alexa594 fluorescence, heparin fibrillization; Potency, µM (series often up to 57.7 µM); 280,000 compounds, 0.93% hits; further: nearly all actives have a fitted effect of over 55% in size
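Human tau K18 P301L (15 uM unlabeled, 0.24 uM Alexa 594-labeled) in 100 mM sodium acetate pH 7 with 20 uM heparin, 6 hr at 37 C. ThT 30 uM added, 1 hr ambient; Alexa 594 FP and total fluorescence read at 555/632 nm.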
TRb-SRC2 inh – qHTS for Inhibitors of the Interaction of Thyroid Hormone Receptor and Steroid Receptor Coregulator 2; 280,000 compounds, 0.065% hits; Thyroid hormone receptor beta (Homo sapiens), P10828; Potency, µM (titrated, usually from 106 µM), actives largely listed as inhibitors; AID 1469, 2008; TRbeta-SRC2 peptide binding, fluorescence polarization; receptor liganded with 1 µM T3; further: nearly all actives have a fitted effect of over 50% in size
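Human TRb LBD (0.6 uM) plus Texas Red-labeled SRC2 peptide (20 nM), 1uM T3, 5% DMSO, 5 hr at ambient temperature. Decreased polarization (555/632 nm) flags inhibition; data normalized to free and bound peptide controls.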
TexasRed fluor – Total Fluorescence Counterscreen for Inhibitors of the Interaction of Thyroid Hormone Receptor and Steroid Receptor Coregulator 2 | TRb/SRC2 Texas Red total fluorescence interference | Potency, µM (series often up to 106 µM) | 280,000 compounds, 0.29% hits; active means well fitted curve in either direction with a large enough effect; inconclusive means small, poorly fitted or top-dose-only effect
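Flags fluorescent or light-absorbing compounds by total fluorescence, S + 2P, at 555 nm excitation and 632 nm emission. Mixture: 20 nM Texas Red SRC2 peptide, 0.6 uM human TRb LBD, 1 uM T3, 5% DMSO; compound exposure 5 h at ambient temperature.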
Large screens that a line does not name were inactive; ! = not active in a repeat; [ ] = remark or other dose. In the library only some 3.5% were active in any assay of this set; here they are far more common. Unless noted, the call rests on the fitted dose curve; in most records, active means well fitted curve in the direction sought with a large enough effect; inconclusive means small, poorly fitted or top-dose-only effect, or another doubt; inactive means no such curve, though single readings can be large; an effect the other way counts as inactive or inconclusive.

CC1(C)Cc2c(sc3nc(SCC(=O)N4CCOCC4)nc(N)c23)CO1	KDM4E inh inconclusive
CC(=O)Oc1ccc(-c2cccc(C(=O)O)c2)cc1	none
COC(=O)c1cnn2c(C)c(Cc3cccc(F)c3)c(C)nc12	KDM4E inh 3.55µM
CC(=O)OCCCNc1cc(SCc2ccco2)c2nonc2c1[N+](=O)[O-]	Tau FP inhib inconclusive, Tau fibril ThT 7.9µM, Tau fluor cs 7.1µM[quencher]
Cc1cc2c([nH]c3ccccc32)c2c1OC(C)(C)C=C2	Tau fibril ThT inconclusive, Tau fluor cs 14µM[quencher]
CCOC(=O)C1=C(SCC)c2cc3c(n2C1=O)CCCC3	Tau FP inhib inconclusive, Tau fibril ThT 11.2µM, Tau fluor cs inconclusive
O=C1Nc2ccc(I)cc2/C1=C/c1cc(Br)c(O)c(Br)c1	Tau FP inhib inconclusive, Tau fibril ThT 4µM, Tau fluor cs 14µM![quencher], TexasRed fluor inconclusive
CC(C)(O)C(=O)N=Nc1c(O)[nH]c2ccccc12	none
COc1cccc(-n2nc(C(=O)O)c3ccccc3c2=O)c1	none
CC1=C(C#N)c2nc(N)c(C#N)c(C)c2/C1=C\c1ccc(OCC(=O)O)c(Cl)c1	Tau FP inhib inconclusive, KDM4E inh inconclusive, Tau fibril ThT 16µM, Tau fluor cs inconclusive
COc1ccc(CCCO[C@@H](Cn2ccnc2)c2ccc(OC)cc2)cc1	Tau fibril ThT inconclusive
Oc1ccc2ccccc2c1C=NC1CCCCC1	Tau FP inhib inconclusive, Tau fibril ThT 25.1µM, Tau fluor cs inconclusive
CCc1nnc(NC(=O)c2nc(S(C)(=O)=O)ncc2Cl)s1	Tau fibril ThT inconclusive (no result: KDM4E inh)
COc1ccc2nc(NC(=O)c3nc(SCc4cccc(C)c4)ncc3Cl)sc2c1	none (no result: KDM4E inh)
CCC1OC(=O)C[C@H](O)C(C)[C@@H](O[C@@H]2OC(C)C(O)C(N(C)C)C2O)C(CCN2CC(C)CC(C)C2)CC(C)C(=O)/C=C/C(C)=C\[C@@H]1COC1OC(C)C(O)C(OC)C1OC (stereo partly specified)	KDM4E inh inconclusive
Cc1nc2cc(NS(=O)(=O)c3ccccc3F)ccc2s1	none
O=C(O)Cc1ccc(N=Nc2c(O)c(C(=O)O)cc3ccccc23)cc1	Tau FP inhib inconclusive, KDM4E inh inconclusive, Tau fibril ThT 13µM
CCOC(=O)C1(Cc2ccccc2C)CCCN(S(=O)(=O)c2cccnc2)C1 (stereo unspecified)	none
CC(C)c1ccc(NC(=O)C2C3C=CC4(CN(Cc5cccnc5)C(=O)C24)O3)cc1 (stereo unspecified)	none
Cc1ccc(-c2cc(O)cc3sc(=O)oc23)cc1C	Tau FP inhib 22µM, Tau fibril ThT inconclusive, Tau fluor cs 16µM[quencher]
O=S(=O)(O)c1ccc2c(c1)-c1nc-2nc2[nH]c(nc3nc(nc4[nH]c(n1)c1ccc(S(=O)(=O)O)cc41)-c1ccc(S(=O)(=O)O)cc1-3)c1ccc(S(=O)(=O)O)cc21	TRb-SRC2 inh inconclusive, TexasRed fluor 2.2µM[quencher] (no result: Tau FP inhib, KDM4E inh, Tau fibril ThT, Tau fluor cs)
Cn1c(-c2c(N)n(CCCc3ccccc3)c3nc4ccccc4nc23)nc2ccccc21	none
Clc1ccc(-c2csc(N/N=C/c3ccco3)n2)cc1	Tau fibril ThT 14µM, Tau fluor cs 13µM[quencher]
O=c1cc(N2CCc3ccccc32)[nH]c(=O)n1-c1ccc(Br)cc1	Tau FP inhib inconclusive, KDM4E inh inconclusive, Tau fibril ThT 28µM
O=C(NNC(=S)NC1CCCCC1)c1ccc(Cl)s1	none
Cc1ccc(-c2csc(N/N=C/c3ccco3)n2)cc1	Tau fibril ThT 14µM, Tau fluor cs inconclusive
CCc1ccc(NC(=O)c2ccc3nc(C(C)C)oc3c2)cc1	Tau FP inhib inconclusive, Tau fibril ThT inconclusive (no result: KDM4E inh)
CCN(Cc1ccccc1)c1ccc(N=Nc2nn(C)c(C)c2[N+](=O)[O-])cc1	Tau FP inhib inconclusive, Tau fibril ThT 10µM, Tau fluor cs inconclusive
Oc1ccc2ccccc2c1/C=N/n1cnnc1	Tau fibril ThT inconclusive

Assay outcomes (PubChem BioAssay)
